From PubChem BioAssay (EPA / NIEHS)
Calls of active or inactive are those of the source. The calls were made as follows: active = hit-call score of the fitted dose curve at least 0.9, where 1 is the maximum; inactive = score below 0.9.

Columns and labels:
Settings in all cases: mRNA level, 48 h; actives raise or lower the signal
[1] = read-out: ATP-citrate lyase (ACLY), ACLY (gene 47); test: LTEA_HepaRG_ACLY: Life Technologies and Expression Analysis (LTEA) Assay for ATP-citrate lyase (ACLY) using HepaRG (AID 2283466)
Procedure, shortened: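 HepaRG, 48 h exposure, 8-pt half-log dilutions (top 100 uM), 0.5% DMSO. Readout: ACLY mRNA, TaqMan qRT-PCR, housekeeping-normalized (ACTB/GAPDH/POLR2A). Bidirectional curve fit vs DMSO.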

[2] = read-out: Alkaline Phosphatase, Placental (ALPP) gene, ALPP (gene 250); test: LTEA_HepaRG_ALPP: Life Technologies and Expression Analysis (LTEA) Assay for Alkaline Phosphatase, Placental (ALPP) gene using HepaRG (AID 2283468);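 as to AC50: differentiated human HepaRG liver cells in serum-free induction medium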
Procedure, shortened: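 ALPP transcript level, measured by qRT-PCR and normalized to three housekeeping genes (ACTB, GAPDH, POLR2A), after 48 h dosing of differentiated HepaRG in serum-free induction medium. Top concentration 100 uM with half-log dilutions (8 points, 0.5% DMSO, duplicates); bidirectional fitting relative to DMSO.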

[3] = read-out: Bcl-2 (BAD) gene, BAD (gene 572); test: LTEA_HepaRG_BAD: Life Technologies and Expression Analysis (LTEA) Assay for Bcl-2 (BAD) gene using HepaRG (AID 2283469)
Procedure, shortened: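 BAD transcript change, measured by qRT-PCR against three housekeeping genes and fitted in both directions relative to 0.5% DMSO, after 48 h chemical treatment of human HepaRG liver cells at concentrations up to 100 uM.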

[4] = read-out: Bcl-2 (BAX) gene, BAX (gene 581); test: LTEA_HepaRG_BAX: Life Technologies and Expression Analysis (LTEA) Assay for Bcl-2 (BAX) gene using HepaRG (AID 2283470)
Procedure, shortened: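 Concentration-response endpoint fitted in both directions relative to 0.5% DMSO vehicle. Human HepaRG cultures receive test chemicals for 48 h at up to 100 uM; BAX mRNA is quantified by qRT-PCR against housekeeping genes.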

[5] = read-out: adenosine kinase (ADK) gene, ADK (gene 132); test: LTEA_HepaRG_ADK: Life Technologies and Expression Analysis (LTEA) Assay for adenosine kinase (ADK) gene using HepaRG (AID 2283471)
Procedure, shortened: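 Read-out is ADK transcript level measured by qRT-PCR and normalised to three housekeeping genes. Cells are human HepaRG, dosed for 48 h at up to 100 uM in 0.5% DMSO. Gain or loss of signal is fitted against DMSO controls.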

[6] = read-out: Alpha-fetoprotein (AFP) gene, AFP (gene 174); test: LTEA_HepaRG_AFP: Life Technologies and Expression Analysis (LTEA) Assay for Alpha-fetoprotein (AFP) gene using HepaRG (AID 2283472)
Procedure, shortened: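 After a 48 h plating period, cells are moved to serum-free induction medium and dosed in duplicate (100 uM maximum, half-log dilutions, 0.5% DMSO) for another 48 h. Total RNA goes to TaqMan qRT-PCR; AFP signal is housekeeping-normalized.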

BCL2L11 (gene 10018) = test: LTEA_HepaRG_BCL2L11: Life Technologies and Expression Analysis (LTEA) Assay for Bcl-2 (BCL2L11) gene using HepaRG (AID 2283473)
Procedure, shortened: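 BCL2L11 transcript levels are measured by Fluidigm qRT-PCR, normalized to three housekeeping genes. HepaRG cultures were plated 48 h, then treated 48 h with test chemical (top 100 uM, half-log, 0.5% DMSO vehicle); curves were fitted bidirectionally against DMSO.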

[7] = read-out: Apolipoprotein A-V (APOA5) gene, APOA5 (gene 116519); test: LTEA_HepaRG_APOA5: Life Technologies and Expression Analysis (LTEA) Assay for Apolipoprotein A-V (APOA5) gene using HepaRG (AID 2283474)
Procedure, shortened: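 APOA5 transcript levels were quantified by qRT-PCR, normalized to three housekeeping genes, after 48 h chemical treatment of HepaRG cells (8 points, 100 uM maximum, half-log steps, 0.5% DMSO). Curves fitted in both directions against vehicle.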

[8] = read-out: Apoptosis regulator Bcl-2 (Homo sapiens) (UniProt P10415); test: LTEA_HepaRG_BCL2: Life Technologies and Expression Analysis (LTEA) Assay for Bcl-2 gene using HepaRG (AID 2283475);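 also: BCL2 transcript by TaqMan qRT-PCR normalised to ACTB GAPDH and POLR2A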
Procedure, shortened: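 Expression change of BCL2 mRNA in HepaRG after 48 h dosing, quantified by TaqMan qRT-PCR against three endogenous controls. Concentration-response used eight points up to 100 uM, vehicle 0.5% DMSO.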

[9] = read-out: Bcl-2 (BID) gene, BID (gene 637); test: LTEA_HepaRG_BID: Life Technologies and Expression Analysis (LTEA) Assay for Bcl-2 (BID) gene using HepaRG (AID 2283476)
Procedure, shortened: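 Gain or loss of BID expression is fitted relative to 0.5% DMSO vehicle. Human HepaRG liver cells received a 48 h chemical exposure over an eight-point concentration range.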

Caspase-3 (Homo sapiens) = Caspase-3 (Homo sapiens) (UniProt P42574); test: LTEA_HepaRG_CASP3: Life Technologies and Expression Analysis (LTEA) Assay for cysteine-aspartic acid protease (CASP3) using HepaRG (AID 2283477)
Procedure, shortened: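 Expression of CASP3 was quantified by TaqMan qRT-PCR against three housekeeping genes (ACTB, GAPDH, POLR2A), bidirectionally versus 0.5% DMSO. HepaRG cultures received compounds in duplicate, top 100 uM with half-log steps, for 48 h in serum-free induction medium.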

[10] = read-out: Cytochrome P450 (CYP24A1), CYP24A1 (gene 1591); test: LTEA_HepaRG_CYP24A1: Life Technologies and Expression Analysis (LTEA) Assay for Cytochrome P450 (CYP24A1) using HepaRG (AID 2283478)
Procedure, shortened: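 mRNA of CYP24A1 quantified by TaqMan qRT-PCR (ACTB/GAPDH/POLR2A normalization) after 48 h chemical exposure of HepaRG cells, top concentration 100 uM, half-log steps, 0.5% DMSO vehicle, duplicates. Curves fitted bidirectionally against DMSO baseline.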

[11] = read-out: Cytochrome P450 (CYP1A2), CYP1A2 (gene 1544); test: LTEA_HepaRG_CYP1A2: Life Technologies and Expression Analysis (LTEA) Assay for Cytochrome P450 (CYP1A2) using HepaRG (AID 2283479)
Procedure, shortened: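 CYP1A2 transcript measured by TaqMan qRT-PCR against three housekeeping genes after 48-hour chemical exposure of HepaRG cells. Eight-point half-log series topping at 100 uM in 0.5% DMSO, duplicates; gain or loss fitted relative to vehicle.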

[12] = read-out: cysteine-aspartic acid protease (CASP8), CASP8 (gene 841); test: LTEA_HepaRG_CASP8: Life Technologies and Expression Analysis (LTEA) Assay for cysteine-aspartic acid protease (CASP8) using HepaRG (AID 2283480)
Procedure, shortened: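 HepaRG, 48 h exposure, duplicate wells; 8 conc, half-log from 100 uM, 0.5% DMSO. Serum-free induction medium. CASP8 mRNA by TaqMan qRT-PCR, norm. ACTB/GAPDH/POLR2A; gain/loss fitted vs DMSO.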

[13] = read-out: Cytochrome P450 (CYP2B6), CYP2B6 (gene 1555); test: LTEA_HepaRG_CYP2B6: Life Technologies and Expression Analysis (LTEA) Assay for Cytochrome P450 (CYP2B6) using HepaRG (AID 2283481)
Procedure, shortened: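 CYP2B6 transcript level quantified by qRT-PCR against three housekeeping genes, fitted bidirectionally relative to DMSO. HepaRG cultures received chemicals for 48 h, 8-point half-log series from 100 uM in 0.5% DMSO, duplicate wells, serum-free induction medium.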

[14] = read-out: Cytochrome P450 2C19 (Homo sapiens) (UniProt P33261); test: LTEA_HepaRG_CYP2C19: Life Technologies and Expression Analysis (LTEA) Assay for CYP2C19 using HepaRG (AID 2283482)
Procedure, shortened: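 CYP2C19 transcript levels by qRT-PCR, normalized to three housekeeping genes, in HepaRG cells after 48 h chemical exposure. Eight-point half-log series topping at 100 uM, 0.5% DMSO vehicle. Increases and decreases both fitted against DMSO.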

CYP2C8 (gene 1558) = test: LTEA_HepaRG_CYP2C8: Life Technologies and Expression Analysis (LTEA) Assay for CYP2C8 using HepaRG (AID 2283483)
Procedure, shortened: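 CYP2C8 mRNA induction or loss, by qRT-PCR normalized to ACTB/GAPDH/POLR2A, is read in HepaRG cells after 48 h treatment. Concentrations run from 100 uM down in half-log dilutions, with 0.5% DMSO as vehicle and baseline.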

CYP2C9 (gene 1559) = test: LTEA_HepaRG_CYP2C9: Life Technologies and Expression Analysis (LTEA) Assay for CYP2C9 using HepaRG (AID 2283484)
Procedure, shortened: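 Cells plated 48 h, switched to serum-free induction medium, then treated in duplicate for 48 h at eight concentrations (max 100 uM, 0.5% DMSO). RNA then analysed by qRT-PCR for CYP2C9; curves fitted in both directions relative to DMSO.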

CYP2E1 (gene 1571) = test: LTEA_HepaRG_CYP2E1: Life Technologies and Expression Analysis (LTEA) Assay for CYP2E1 using HepaRG (AID 2283485)
Procedure, shortened: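 Differentiated HepaRG cells were treated in duplicate for 48 h with chemicals in 0.5% DMSO, from 100 uM downward in half-log dilutions. RNA was then analysed by qRT-PCR for CYP2E1 induction or loss.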

[15] = read-out: Peroxisomal acyl-coenzyme A oxidase 1 (ACOX1) gene, ACOX1 (gene 51); test: LTEA_HepaRG_ACOX1: Life Technologies and Expression Analysis (LTEA) Assay for Peroxisomal acyl-coenzyme A oxidase 1 (ACOX1) gene using HepaRG (AID 2283467)
Procedure, shortened: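 Measured by qRT-PCR against three housekeeping genes: ACOX1 transcript change in human HepaRG cells after 48 h dosing. Concentrations ran up to 100 uM in half-log steps. Curves were fitted bidirectionally relative to 0.5% DMSO.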

Measured: AC50

Sequence of Apoptosis regulator Bcl-2 (Homo sapiens) (P10415 whole entry, looked up): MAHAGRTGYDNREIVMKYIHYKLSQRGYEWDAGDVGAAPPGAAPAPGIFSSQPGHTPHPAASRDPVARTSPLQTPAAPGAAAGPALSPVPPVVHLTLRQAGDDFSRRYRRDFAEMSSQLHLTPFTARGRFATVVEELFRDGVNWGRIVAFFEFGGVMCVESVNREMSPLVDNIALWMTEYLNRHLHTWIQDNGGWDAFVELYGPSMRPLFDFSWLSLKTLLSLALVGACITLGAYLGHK
Sequence of Cytochrome P450 2C19 (Homo sapiens) (P33261 whole entry, looked up): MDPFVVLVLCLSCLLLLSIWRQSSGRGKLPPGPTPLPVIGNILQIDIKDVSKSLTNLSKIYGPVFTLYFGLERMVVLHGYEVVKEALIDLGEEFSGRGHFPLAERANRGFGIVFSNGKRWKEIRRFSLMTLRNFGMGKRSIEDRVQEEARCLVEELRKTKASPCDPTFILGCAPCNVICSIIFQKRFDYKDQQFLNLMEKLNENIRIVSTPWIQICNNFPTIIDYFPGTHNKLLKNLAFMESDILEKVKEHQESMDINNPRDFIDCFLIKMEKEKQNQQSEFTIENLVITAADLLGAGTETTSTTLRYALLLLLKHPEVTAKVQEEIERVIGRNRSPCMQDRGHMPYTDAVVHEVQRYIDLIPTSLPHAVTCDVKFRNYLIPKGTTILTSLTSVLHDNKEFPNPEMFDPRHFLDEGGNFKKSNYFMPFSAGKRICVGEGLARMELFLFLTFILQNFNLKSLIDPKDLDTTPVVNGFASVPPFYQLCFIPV
Sequence of Caspase-3 (Homo sapiens) (P42574 whole entry, looked up): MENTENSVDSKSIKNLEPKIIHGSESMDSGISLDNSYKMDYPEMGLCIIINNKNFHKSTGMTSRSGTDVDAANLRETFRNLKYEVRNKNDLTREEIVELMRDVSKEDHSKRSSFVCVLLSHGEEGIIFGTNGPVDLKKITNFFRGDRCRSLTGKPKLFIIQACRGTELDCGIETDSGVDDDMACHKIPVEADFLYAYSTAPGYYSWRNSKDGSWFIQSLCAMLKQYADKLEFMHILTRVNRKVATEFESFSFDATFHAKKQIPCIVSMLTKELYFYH

S=c1[nH]c2ccccc2s1
active: [11] 10.7 µM
not listed: [15]
inactive: all other assays above

CC1(C)C(=O)NC(=O)N1CO
not listed: [15]
inactive: all other assays above

NC=O
not listed: [1] | [9]
inactive: all other assays above

CCCCC(CC)COC(=O)CCCCCCCC(=O)OCC(CC)CCCC (stereo unspecified)
active: [13] 30.9 µM
not listed: [9] | [11] | [15]
inactive: all other assays above

Cc1c(C)c2c(c(C)c1O)CCC(C)(COc1ccc(CC3SC(=O)NC3=O)cc1)O2 (stereo unspecified)
active: [2] 15.8 µM | [4] 29.6 µM | [6] 25 µM | BCL2L11 (gene 10018) 90.1 µM | [11] 15.8 µM | [13] 26.4 µM | CYP2E1 (gene 1571) 25.6 µM
not listed: [9] | [14] | [15]
inactive: all other assays above

CC(=O)O[C@]1(C(C)=O)CC[C@H]2[C@@H]3C=C(Cl)C4=CC(=O)[C@@H]5C[C@@H]5[C@]4(C)[C@H]3CC[C@@]21C
active: [15] 29.2 µM | [4] 50 µM | [6] 50 µM | [7] 84.3 µM | [10] 0.00316 µM | [13] 50 µM | [14] 63.5 µM | CYP2C9 (gene 1559) 50 µM | CYP2E1 (gene 1571) 36.9 µM
inactive: [2] | [3] | [5] | BCL2L11 (gene 10018) | [8] | [9] | Caspase-3 (Homo sapiens) | [12] | CYP2C8 (gene 1558)

CC(=O)CC(c1ccccc1)c1c(O)c2ccccc2oc1=O (stereo unspecified)
active: [1] 50 µM | [13] 29.7 µM | [14] 5.47 µM | CYP2E1 (gene 1571) 73.8 µM
not listed: [8] | [9] | [11] | [15]
inactive: all other assays above

COC(=O)CCC(=O)OC
not listed: [1]
inactive: all other assays above

C/C=C/C=C/C(=O)O
active: BCL2L11 (gene 10018) 0.00162 µM
not listed: [1]
inactive: all other assays above

COc1ccc(C(=O)Nc2nc3ccccc3c(NCc3ccccc3)c2C#N)cc1
active: [1] 16.5 µM | [6] 21.7 µM | BCL2L11 (gene 10018) 10.8 µM | [10] 0.00721 µM | [14] 22.1 µM | CYP2C8 (gene 1558) 16.7 µM | CYP2C9 (gene 1559) 16.3 µM | CYP2E1 (gene 1571) 20 µM
not listed: [11] | [15]
inactive: all other assays above

CN(C)CCCN(C)CCCN(C)C
not listed: [8] | [15]
inactive: all other assays above

O=C1c2c(O)cccc2Cc2cccc(O)c21
active: [11] 18.2 µM
not listed: [1]
inactive: all other assays above

COC(=O)CCCC(=O)OC
not listed: [8] | [11] | [15]
inactive: all other assays above

CC(C)COC(=O)CCCCC(=O)OCC(C)C
not listed: [8] | [9] | [15]
inactive: all other assays above
